Laboratory results as given in PubChem BioAssay AID588727 (Southern Research Specialized Biocontainment Screening …, 2011).
About 450 (0.13%) of roughly 350,000 compounds were called active. The rule behind the calls is not given here. These entries were drawn from the full list. Potency and affinity values are given separately.

Assay: inhibitors of VEEV TC-83 cytopathic effect, confirmation, Vero cells (AID 588727)
Settings: VEEV TC-83 cytopathic effect inhibition, at 20 µM
[1] = stronger effect = higher value unless noted

SMILES: O=C(NC1CCCc2c1cnn2-c1ccc(F)cc1F)c1ccccn1 (configuration not stated)
- inhibition [1]: inactive

SMILES: O=C(CSc1nnc(Cc2ccccc2)c(=O)[nH]1)Nc1ccccc1
- inhibition [1]: 1.19% (inactive)

SMILES: CC1CCCC(=NNC(=O)C2COc3ccccc3O2)C1 (configuration not stated)
- inhibition [1]: 1.68% (inactive)

SMILES: C=CCNc1n[nH]c(=S)s1
- inhibition [1]: 0.53% (inactive)

SMILES: Cc1cc(/C=C(\C#N)C(=O)Nc2ccccc2)c(C)n1-c1cccnc1
- inhibition [1]: 4.21% (inactive)

SMILES: CCC(NC(=O)Cc1c(C)c2cc3c(cc2oc1=O)OC(C)(C)CC3)C(=O)O (configuration not stated)
- inhibition [1]: 0.65% (inactive)

SMILES: C(=N\N1CCN(C(c2ccccc2)c2ccccc2)CC1)/c1ccc2c(c1)OCO2
- inhibition [1]: inactive

SMILES: COC(=O)c1c(C)[nH]c(C(=O)C(C)OC(=O)c2c(C)noc2C)c1C (configuration not stated)
- inhibition [1]: inactive

SMILES: O=C1N=C(N2CCOCC2)SC1=C1CCCCC1
- inhibition [1]: 1.03% (inactive)

SMILES: Cc1cc(N2CCN(Cc3nc(-c4ccc(F)cc4)oc3C)CC2)cc(C)n1
- inhibition [1]: 0.13% (inactive)

SMILES: Cc1oc(-c2ccc(Cl)cc2)nc1CN1CCC(C(=O)NCCCN2CCOCC2)CC1
- inhibition [1]: 2.07% (inactive)

SMILES: Cc1ccccc1-c1nc(CN2CCC(C(=O)NCCCN3CCCC(C)C3)CC2)c(C)o1 (configuration not stated)
- inhibition [1]: 9.38% (inactive)

SMILES: Cc1oc(-c2ccc(Cl)cc2)nc1CN1CCC(C(=O)NCC2CCCO2)CC1 (configuration not stated)
- inhibition [1]: 0.22% (inactive)

SMILES: Cc1cccc(N2CCN(Cc3nc(-c4cccc(Cl)c4)oc3C)CC2)n1
- inhibition [1]: inactive

SMILES: CCN(CCNC(=O)C1CCN(Cc2nc(-c3ccc(Cl)cc3)oc2C)CC1)c1ccccc1
- inhibition [1]: inactive

SMILES: CC(=O)c1cccc(-n2c(CCC(=O)O)ccc2-c2cccs2)c1
- inhibition [1]: inactive

SMILES: COc1ccc(-c2nnc(SCC(=O)c3cccs3)n2-c2ccc(Cl)cc2)cc1
- inhibition [1]: 8.15% (inactive)

SMILES: O=C(N/N=C/c1cccnc1)C12CC3CC(CC(C3)C1)C2
- inhibition [1]: 2.16% (inactive)

SMILES: Cc1[nH]c2ccc(F)cc2c1CCN(Cc1cccnc1)C(=S)Nc1cccc(F)c1
- inhibition [1]: 2.61% (inactive)

SMILES: O=C(O)/C(=C\c1ccc(-c2ccc(F)cc2)o1)c1ccccc1
- inhibition [1]: 1.57% (inactive)

SMILES: COc1cccc(/C=C2/CCC(CN(C)C)C2=O)c1 (configuration not stated)
- inhibition [1]: 48.7% (inactive)

SMILES: CN(C)CC1CC/C(=C\c2ccc(O)cc2)C1=O (configuration not stated)
- inhibition [1]: inactive

SMILES: O=C(CSc1nc2c([nH]c3ccccc32)c(=O)n1-c1ccccc1F)NCC1CCCO1 (configuration not stated)
- inhibition [1]: 9.1% (inactive)

SMILES: CCCN(Cc1nnc(-c2cccs2)o1)C(=O)c1cccc(S(=O)(=O)N2CCOCC2)c1
- inhibition [1]: 3.36% (inactive)

SMILES: O=C(c1cc(S(=O)(=O)N2CCCCC2)ccc1F)N1CCCCC1
- inhibition [1]: 2.62% (inactive)

SMILES: Cc1nn(-c2ccccn2)c(C)c1Oc1ccccc1O
- inhibition [1]: 0.59% (inactive)

SMILES: Cc1cc(C)nc(-n2nc(C)c(Oc3ccccc3O)c2C)n1
- inhibition [1]: 2.08% (inactive)

SMILES: CCOc1ccc(-c2ccc(SCc3ccccn3)nn2)cc1
- inhibition [1]: 8.3% (inactive)

SMILES: Cc1[nH]c(C)c(S(=O)(=O)N2CCN(c3cccc(C(F)(F)F)c3)CC2)c1C(=O)N1CCCC1
- inhibition [1]: 0.9% (inactive)

SMILES: Cc1[nH]c(C)c(S(=O)(=O)N2CCN(c3cccc(Cl)c3)CC2)c1C(=O)N1CCCC1
- inhibition [1]: 1.13% (inactive)

SMILES: N=C1C(c2nc(-c3ccc(F)cc3)cs2)=C(O)CN1CCCN1CCOCC1
- inhibition (stronger effect = higher value): 1.67% (inactive)
- inhibition (measured here: 10K pilot screen inhibition, stronger effect = higher value): 0.31%

SMILES: S=C(NCCCN1CCOCC1)N1CCN(c2nc(-c3ccc(Cl)cc3)cs2)CC1
- inhibition [1]: 1.38% (inactive)

SMILES: CCc1cc(=O)oc2cc(C)cc(OC(C)C(=O)NCCN3CCOCC3)c12 (configuration not stated)
- inhibition [1]: 2.06% (inactive)

SMILES: CC(C)CCSc1nc2ccccc2[nH]1
- inhibition [1]: 0.68% (inactive)

SMILES: COc1ccc(OC)c(C(=O)COC(=O)COc2ccccc2F)c1
- inhibition [1]: 0.88% (inactive)

SMILES: Cc1ccc(OCCCCN2CCC(C)CC2)c(Br)c1
- inhibition [1]: 0.3% (inactive)

SMILES: Cc1ccc(OCCCCN2CCCCC2)c(Br)c1
- inhibition [1]: inactive

SMILES: CN(Cc1ccccc1)C(=O)COC(=O)c1cc(Cl)nc(Cl)c1
- inhibition [1]: 2.37% (inactive)

SMILES: Cc1ccc(NC(=O)c2cccc(S(=O)(=O)N3CCN(C)CC3)c2)cc1F
- inhibition [1]: inactive

SMILES: CCOc1ccc(C(=O)Nc2sc3c(c2C(=O)OC)CC(C)(C)NC3(C)C)cc1
- inhibition [1]: 10.2% (inactive)

SMILES: COC(=O)c1c(NC(=O)c2ccccc2)sc2c1CC(C)(C)NC2(C)C
- inhibition [1]: 1.35% (inactive)

SMILES: COc1ccc(NC(=O)C2CCN(S(=O)(=O)c3cccc4nonc34)CC2)cc1
- inhibition [1]: 1.18% (inactive)

SMILES: O=C(O)c1cccc(N/N=C/c2cc(Br)cc(Br)c2O)c1
- inhibition [1]: 0.48% (inactive)

SMILES: O=C(O)c1ccccc1NN=Cc1ccccc1
- inhibition [1]: 0.89% (inactive)

SMILES: COc1ccc(CN2CCN(c3ccccc3F)CC2)cc1O
- inhibition [1]: 0.89% (inactive)

SMILES: CCc1ccc(Nc2nc(N3CCOCC3)nc(N3CCOCC3)n2)cc1
- inhibition [1]: 0.26% (inactive)

SMILES: Cn1cc(Br)c(C(=O)NNC(=O)c2ccc(Cl)cc2)n1
- inhibition [1]: 0.65% (inactive)

SMILES: CCCCC#Cc1cncc(C(=O)NN)c1
- inhibition [1]: 1.61% (inactive)

SMILES: CC1CCN(c2ccc(C(=O)O)cc2NS(=O)(=O)c2ccc(Br)cc2)CC1
- inhibition [1]: inactive

SMILES: CC(=O)Nc1cccc(Oc2ncnc3scc(-c4ccc(C)cc4)c23)c1
- inhibition [1]: 7.98% (inactive)

SMILES: CC(=O)Nc1cccc(Oc2ncnc3scc(-c4ccccc4)c23)c1
- inhibition [1]: 11% (inactive)
